Screening data: PubChem, National Center for Advancing Translational Sciences (NCATS)
HCMV inh: blocks human cytomegalovirus replication; 4.5% of 410,000 active; activity change, negative = inhibition, % at 57.5 µM; HFF cells, HCMV-luciferase reporter, 72 h; stronger effect = lower value; in the data active means activity change below about -60%; inconclusive means no clear call, values can overlap the other calls; inactive means above about -39%
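Two-dose cell screen: HFF monolayers treated with compounds and infected with luciferase-expressing HCMV at 1 PFU/cell, 72 h at 37C, then lysed for luciferase measurement.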
Vaccinia Venus: vaccinia inhibition (Venus reporter); AID 720580; Vaccinia virus Venus reporter expression, fluorescence; 0.46% of 330,000 active; Potency, µM (highest dose often 36.5 µM), inactives show at the top dose activity change, negative = inhibition, usual class: inhibitors; calls by dose curve; tested in A549 cells; further: potency means the concentration at half of the fitted maximal effect; nearly all actives have a fitted effect of over 30% in size
Vaccinia mCherry: vaccinia inhibition (mCherry reporter); Vaccinia virus mCherry reporter infection, fluorescence; 0.63% of 310,000 active; AID 720579; Potency, µM (highest dose often 36.5 µM), for the others: at the top dose activity change, negative = inhibition, most hits filed as inhibitors; calls by dose curve; tested in A549 cells; further: potency means the concentration at half of the fitted maximal effect; nearly all actives have a fitted effect of over 35% in size
FMDV inh: antivirals against foot and mouth disease virus; 1.2% of 410,000 active; FMDV antiviral cell-based qHTS; Potency, µM (titrated, usually from 57.9 µM), for the others: top-dose activity change, negative = inhibition, usual class: inhibitors; calls by dose curve; tested in HEK293T cells; further: read-out not given here; potency means the concentration at half of the fitted maximal effect; nearly all actives have a fitted effect of over 45% in size
Sm TGR inh: S. mansoni TGR enzyme inhibition | 3% of 360,000 active | Q962Y6 | purified TGR, DTNB reduction, TNB absorbance 405 nm | Potency, µM (series often up to 114 µM), for the others: at the top dose activity change, negative = inhibition, usual class: inhibitors; further: potency means the concentration at half of the fitted maximal effect; nearly all actives have a fitted effect of over 60% in size
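Kinetic colorimetric format: TGR-catalysed, NADPH-driven DTNB reduction monitored via TNB absorbance. Enzyme dispensed at 20 nM; compound exposure 15 min at room temperature before reaction start.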
HCV inh: HCV inhibition; Huh7.5.1 HCVcc-Cre infection, luciferase reporter, 44 h; Potency, µM (doses to about 41.8 µM), for the others: at the highest dose activity change, negative = inhibition, usual class: inhibitors; 3.4% of 340,000 active; AID 651820; further: potency means the concentration at half of the fitted maximal effect
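Seed cells (1,000/well) for 4 h; treat with compound and infect with HCVcc-Cre, moi about 0.5. Incubate 44 h, then detect luciferase activity.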
The depositor's hits bear a star; [ ] = another dose, or the depositor's remark. An excerpt weighted towards active compounds, which were near 9.3% of everything screened. Unless noted, the call rests on the fitted dose curve; in most records, active means well fitted curve in the direction sought with a large enough effect; inconclusive means small, poorly fitted or top-dose-only effect, or another doubt; inactive means no such curve, though single readings can be large; an effect the other way counts as inactive or inconclusive. On the % scale 0 is the no-effect control and ±100 the full control effect.

For O=C1N/C(=N\c2ccccn2)SC1Cc1ccccc1Cl (stereo not given) the results were HCMV inh -12, FMDV inh 13%, Sm TGR inh 8% and HCV inh -7%.
For COc1cc(/C=C/C(=O)c2c(O)ccc3c(C)cc(=O)oc23)ccc1O the results were HCMV inh -92*, Vaccinia Venus inconclusive, Vaccinia mCherry -3%, FMDV inh inconclusive, Sm TGR inh -29% and HCV inh -22%.
For Oc1ccc(NCc2ccccc2OCc2ccccc2)cc1 the results were HCMV inh inconclusive, Vaccinia Venus 19%, Vaccinia mCherry 16%, FMDV inh 17%, Sm TGR inh 14µM* and HCV inh -5%.
Screening COc1cc(C(=O)OCC(=O)NC2CC2)cc(OC)c1OC returned HCMV inh -4, FMDV inh -9%, Sm TGR inh 5% and HCV inh 6%.
O=C(NCc1ccncc1)[C@@H]1CCCN1C(=O)[C@H]1CCCN1C(=O)c1ccccc1 was read as HCMV inh -16, Vaccinia Venus -4%, Vaccinia mCherry inactive and FMDV inh -19%.
O=C(c1sc2ccccc2c1Cl)N(Cc1ccccc1)C1CCS(=O)(=O)C1 (stereo not given) was read as HCMV inh 22, FMDV inh -21%, Sm TGR inh 3% and HCV inh 15%.
Screening CCN1CCN(c2ccc(Nc3ccnc4ccccc34)cc2)CC1 returned HCMV inh inconclusive, FMDV inh 0%, Sm TGR inh -1% and HCV inh 11µM*.
Screening COc1ccc2[nH]c(=O)c3c(c2c1)OC(C)(C)C=C3 returned HCMV inh -96*, Vaccinia Venus 11µM*, Vaccinia mCherry 13µM*, FMDV inh -24%, Sm TGR inh 0% and HCV inh -9%.
O=C(Nc1ccc(N2CCN(C(=O)c3ccc(Cl)cc3)CC2)cc1)c1ccc([N+](=O)[O-])o1 was read as HCMV inh -96*, Vaccinia Venus inconclusive, Vaccinia mCherry -21%, FMDV inh inconclusive, Sm TGR inh -27% and HCV inh 10µM*.
`C=C1C(=O)OC2C1CCC(C)C1(O)C=CC(=O)C21C` (stereo not given) gave HCMV inh -108*, Vaccinia Venus -26%, Vaccinia mCherry inconclusive, FMDV inh 40µM* and HCV inh 8.9µM*.
For Cc1cccc(N2C(=O)CC(N3CCOCC3)C2=O)c1 (stereo not given) the results were HCMV inh 6, Vaccinia Venus -15%, FMDV inh -18%, Sm TGR inh 50µM* and HCV inh -1%.
For O=C(NC1CC1)C1=C[C@@H](C2CC2)C[C@@H](OCCCCO)O1 the results were HCMV inh -9, Vaccinia Venus 5%, Vaccinia mCherry -12%, FMDV inh -7% and HCV inh 20%.
C[C@@H]1CC(=O)N(C)[C@H](c2ccccc2)[C@H]1S(=O)(=O)c1ccccc1 was read as HCMV inh -8.
`CNC(=S)N1CCN(CCNC2=CC(=O)CC(C)(C)C2)CC1` gave HCMV inh -22, FMDV inh -9%, Sm TGR inh 0% and HCV inh 3%.
Screening Brc1ccc(-[n+]2c(-c3ccccc3)cc(-c3ccccc3)cc2-c2ccccc2)cc1 returned HCMV inh -98*, Vaccinia Venus inconclusive, Vaccinia mCherry 0%, FMDV inh inconclusive, Sm TGR inh -21% and HCV inh inconclusive.
`COc1ccc(C2/C=C\CN(C(=O)CC(C)(C)C)CC(=O)N2Cc2ccc(F)cc2)cc1` (stereo not given) gave HCMV inh 1, Vaccinia Venus -10%, Vaccinia mCherry -15%, FMDV inh 23%, Sm TGR inh -16% and HCV inh 5µM*.
